# Experimental data as given in PubChem BioAssay (NCATS).
# Records with an inconclusive call do not appear. Calls of active or inactive are those of the source. Calls follow the shape of the dose curve; as a rule, active = well fitted inhibition curve with a large enough effect; inconclusive = small, poorly fitted or top-dose-only effect; inactive = flat fitted curve, though single readings scatter.
# Columns and labels:
# [1] = qHTS for identification of novel therapeutic agents for treatment of microphthalmiaassociated transcription factor (MiT) renal cell carcinoma (RCC) (AID 1963991); conditions: CellTiter-Glo, 48 h, stronger effect = lower value
# Procedure, shortened: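 Three TFE3-fusion RCC lines (UOK109, UOK124, UOK145), 500 cells/well in complete medium, were treated with MIPE 4.0 compounds for 48 hours at 37 C. Viability was by CellTiter-Glo luminescence, normalized to DMSO (100%) and empty wells (0%); curves fitted over 11 concentrations.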
# [2] = qHTS profiling for inhibitors of Plasmodium falciparum proliferation (AID 504749); also: nearly all actives have a fitted effect of over 60% in size; also: potency is read from the fitted curve at half-maximal effect;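 as to activity, negative = inhibition: 0% = DMSO vehicle and full inhibition = artemisinin control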; conditions: P. falciparum in erythrocytes, SYBR Green DNA, 72 h
# Procedure, shortened: (§1)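 Infected RBCs, 0.3% parasitemia/2.5% Hct final; cpd 72 h, 37 C, 5% CO2; lysis buffer with saponin/triton/SYBR Green I, o/n RT dark; FI 485/535; norm. to artemisinin (0.29 uM) and DMSO.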
# 3D7 = assay: as above; conditions: P. falciparum in erythrocytes, SYBR Green DNA, 72 h; series mostly up to 28.7 µM
# Procedure, shortened: as §1
# 7G8 = assay: as above; conditions: P. falciparum in erythrocytes, SYBR Green DNA, 72 h; series mostly up to 28.7 µM
# Procedure, shortened: as §1
# AA1029 = assay: as above; conditions: P. falciparum in erythrocytes, SYBR Green DNA, 72 h; series mostly up to 28.7 µM
# Procedure, shortened: as §1
# AS120 = assay: as above; conditions: P. falciparum in erythrocytes, SYBR Green DNA, 72 h; series mostly up to 28.7 µM
# Procedure, shortened: as §1
# ATS189 = assay: as above; conditions: P. falciparum in erythrocytes, SYBR Green DNA, 72 h; series mostly up to 28.7 µM
# Procedure, shortened: as §1
# ATS95 = assay: as above; conditions: P. falciparum in erythrocytes, SYBR Green DNA, 72 h; series mostly up to 28.7 µM
# Procedure, shortened: as §1
# C2A = assay: as above; conditions: P. falciparum in erythrocytes, SYBR Green DNA, 72 h; series mostly up to 28.7 µM
# Procedure, shortened: as §1
# CP185 = assay: as above; conditions: P. falciparum in erythrocytes, SYBR Green DNA, 72 h; series mostly up to 28.7 µM
# Procedure, shortened: as §1
# [3] = TFE3-RCC UOK109 viability, measured here: UOK109 Z-AUC
# [4] = TFE3-RCC viability, measured here: UOK124 Z-AUC
# [5] = TFE3-RCC viability, measured here: UOK145 Z-AUC
# [6] = at 28.7 µM (top of the series), parasite line A
# [7] = at 28.7 µM (top of the series), parasite line B
compound,measurement,setting,value
COc1c2occc2cc2ccc(=O)oc12,z-score,[1]; [3],-0.0945
same,z-score,[1]; [4],0.483
same,z-score,[1]; [5],0.177
Nc1ccc(S(N)(=O)=O)cc1,z-score,[1]; [3],1.06
same,z-score,[1]; [4],0.709
same,z-score,[1]; [5],1.29
same,"activity, negative = inhibition",[2]; [6],13.4% (inactive)
same,"activity, negative = inhibition",[2]; [7],14.6% (inactive)
same,Potency,3D7,inactive
same,Potency,7G8,inactive
same,Potency,AA1029,inactive
same,Potency,AS120,inactive
same,Potency,ATS189,inactive
same,Potency,ATS95,inactive
same,Potency,C2A,inactive
same,Potency,CP185,inactive
NS(=O)(=O)c1cc(C(=O)O)c(NCc2ccco2)cc1Cl,z-score,[1]; [3],-0.035
same,z-score,[1]; [4],-0.245
same,z-score,[1]; [5],0.387
O=c1c(O)c(-c2ccc(O)cc2O)oc2cc(O)cc(O)c12,z-score,[1]; [3],0.0602
same,z-score,[1]; [4],0.591
same,z-score,[1]; [5],-0.0945
COc1c(O)cc2c(c1O)[C@@H]1O[C@H](CO)[C@@H](O)[C@H](O)[C@H]1OC2=O,z-score,[1]; [3],0.427
same,z-score,[1]; [4],0.313
same,z-score,[1]; [5],-0.262
Cc1ccc(C(=O)c2cc(O)c(O)c([N+](=O)[O-])c2)cc1,z-score,[1]; [3],0.222
same,z-score,[1]; [4],0.88
same,z-score,[1]; [5],0.533
c1ccc2[nH]c(-c3cscn3)nc2c1,z-score,[1]; [3],-0.345
same,z-score,[1]; [4],0.601
same,z-score,[1]; [5],-0.852
same,"activity, negative = inhibition",[2]; [7],-25.8% (inactive)
same,Potency,3D7,inactive
same,Potency,7G8,inactive
same,Potency,AA1029,inactive
same,Potency,AS120,inactive
same,Potency,ATS95,inactive
same,Potency,C2A,inactive
COc1cc(OC)c(C(=O)CCCN2CCCC2)c(OC)c1,z-score,[1]; [3],1.14
same,z-score,[1]; [4],0.362
same,z-score,[1]; [5],-0.41
same,"activity, negative = inhibition","[2]; at 12.8 µM (top of the series), parasite line A",17.5% (inactive)
same,"activity, negative = inhibition","[2]; at 12.8 µM (top of the series), parasite line B",11% (inactive)
same,Potency,3D7,inactive
same,Potency,7G8,inactive
same,Potency,AA1029,inactive
same,Potency,AS120,inactive
same,Potency,ATS189,inactive
same,Potency,ATS95,inactive
same,Potency,C2A,inactive
same,Potency,CP185,inactive
Cc1nc2n(c(=O)c1CCN1CCC(c3noc4cc(F)ccc34)CC1)CCCC2,z-score,[1]; [3],0.0752
same,z-score,[1]; [4],0.441
same,z-score,[1]; [5],0.372
same,"activity, negative = inhibition",[2]; [6],8.34% (inactive)
same,"activity, negative = inhibition",[2]; [7],15.8% (inactive)
same,Potency,3D7,inactive
same,Potency,7G8,10 µM (active)
same,Potency,AA1029,inactive
same,Potency,AS120,inactive
same,Potency,ATS189,inactive
same,Potency,ATS95,inactive
same,Potency,C2A,inactive
same,Potency,CP185,inactive
O=C(O)c1cn(-c2ccc(F)cc2)c2cc(N3CCNCC3)c(F)cc2c1=O,z-score,[1]; [3],0.863
same,z-score,[1]; [4],0.568
same,z-score,[1]; [5],0.628
same,"activity, negative = inhibition",[2]; [6],-18.3% (inactive)
same,"activity, negative = inhibition",[2]; [7],-17.6% (inactive)
same,Potency,3D7,inactive
same,Potency,AS120,inactive
same,Potency,ATS189,inactive
same,Potency,C2A,inactive
O=C(O)CCNC(=O)c1ccc(N=Nc2ccc(O)c(C(=O)O)c2)cc1,z-score,[1]; [3],1.03
same,z-score,[1]; [4],0.51
same,z-score,[1]; [5],0.488
same,"activity, negative = inhibition",[2]; [6],4.07% (inactive)
same,"activity, negative = inhibition",[2]; [7],9.54% (inactive)
same,Potency,3D7,inactive
same,Potency,7G8,inactive
same,Potency,AA1029,inactive
same,Potency,AS120,inactive
same,Potency,ATS189,inactive
same,Potency,ATS95,inactive
same,Potency,C2A,inactive
same,Potency,CP185,inactive
COC(=O)C1=C(C)NC(C)=C(C(=O)OCCCN2CCC(c3ccccc3)(c3ccccc3)CC2)C1c1cccc([N+](=O)[O-])c1 (centres undefined),z-score,[1]; [3],1.29
same,z-score,[1]; [4],0.568
same,z-score,[1]; [5],0.759
same,Potency,[2]; parasite line A,4.47 µM (active)
same,Potency,[2]; parasite line B,6.31 µM (active)
same,Potency,3D7,2.82 µM (active)
same,Potency,7G8,2 µM (active)
same,Potency,AA1029,4.47 µM (active)
same,Potency,AS120,2.82 µM (active)
same,Potency,ATS189,4.47 µM (active)
same,Potency,ATS95,5.01 µM (active)
same,Potency,C2A,3.98 µM (active)
same,Potency,CP185,7.08 µM (active)
Cc1c(OCC(F)(F)F)ccnc1CS(=O)c1nc2ccccc2[nH]1 (centres undefined),z-score,[1]; [3],0.51
same,z-score,[1]; [4],0.775
same,z-score,[1]; [5],0.275
same,"activity, negative = inhibition",[2]; [6],-19.3% (inactive)
same,"activity, negative = inhibition",[2]; [7],-5.11% (inactive)
same,Potency,3D7,inactive
same,Potency,AA1029,inactive
same,Potency,AS120,inactive
same,Potency,ATS189,inactive
same,Potency,ATS95,inactive
same,Potency,C2A,inactive
same,Potency,CP185,inactive
Cc1cc2c(s1)Nc1ccccc1N=C2N1CCN(C)CC1,z-score,[1]; [3],0.52
same,z-score,[1]; [4],0.714
same,z-score,[1]; [5],0.593
same,"activity, negative = inhibition",[2]; [6],6.07% (inactive)
same,"activity, negative = inhibition",[2]; [7],8.04% (inactive)
same,Potency,3D7,inactive
same,Potency,AA1029,inactive
same,Potency,AS120,inactive
same,Potency,ATS189,inactive
same,Potency,ATS95,inactive
same,Potency,C2A,inactive
same,Potency,CP185,inactive
CC(C)c1ccc2oc3nc(N)c(C(=O)O)cc3c(=O)c2c1,z-score,[1]; [3],0.102
same,z-score,[1]; [4],0.464
same,z-score,[1]; [5],0.404
same,"activity, negative = inhibition",[2]; [6],-29.9% (inactive)
same,"activity, negative = inhibition",[2]; [7],-11.5% (inactive)
same,Potency,3D7,inactive
same,Potency,ATS189,inactive
same,Potency,ATS95,inactive
same,Potency,C2A,inactive
same,Potency,CP185,inactive
CNC[C@@H](O)[C@@H](O)[C@H](O)[C@H](O)CO,z-score,[1]; [3],1.02
same,z-score,[1]; [4],0.532
same,z-score,[1]; [5],0.899
same,"activity, negative = inhibition",[2]; [6],7.09% (inactive)
same,"activity, negative = inhibition",[2]; [7],5.8% (inactive)
same,Potency,3D7,inactive
same,Potency,7G8,inactive
same,Potency,AA1029,inactive
same,Potency,AS120,inactive
same,Potency,ATS189,inactive
same,Potency,ATS95,inactive
same,Potency,C2A,inactive
same,Potency,CP185,inactive
COCCCOc1ccnc(CS(=O)c2nc3ccccc3[nH]2)c1C (centres undefined),z-score,[1]; [3],0.673
same,z-score,[1]; [4],0.741
same,z-score,[1]; [5],0.739
same,"activity, negative = inhibition",[2]; [6],-29% (inactive)
same,"activity, negative = inhibition",[2]; [7],-20.3% (inactive)
same,Potency,3D7,inactive
same,Potency,AA1029,inactive
same,Potency,AS120,inactive
same,Potency,ATS189,inactive
same,Potency,ATS95,inactive
same,Potency,C2A,inactive
same,Potency,CP185,inactive
O=P(O)(O)C(O)(Cn1ccnc1)P(=O)(O)O,z-score,[1]; [3],0.735
same,z-score,[1]; [4],1.17
same,z-score,[1]; [5],1.01
same,"activity, negative = inhibition",[2]; [6],8.24% (inactive)
same,"activity, negative = inhibition",[2]; [7],-1.43% (inactive)
same,Potency,3D7,inactive
same,Potency,7G8,inactive
same,Potency,AA1029,inactive
same,Potency,AS120,inactive
same,Potency,ATS189,inactive
same,Potency,ATS95,inactive
same,Potency,C2A,inactive
same,Potency,CP185,inactive
O=C(O)c1cccnc1Nc1cccc(C(F)(F)F)c1,z-score,[1]; [3],0.327
same,z-score,[1]; [4],0.739
same,z-score,[1]; [5],0.463
same,"activity, negative = inhibition",[2]; [6],8.39% (inactive)
same,"activity, negative = inhibition",[2]; [7],13.5% (inactive)
same,Potency,3D7,inactive
same,Potency,7G8,inactive
same,Potency,AA1029,inactive
same,Potency,AS120,inactive
same,Potency,ATS189,inactive
same,Potency,ATS95,inactive
same,Potency,C2A,inactive
same,Potency,CP185,inactive
